Data taken from the supplement of paper PMC10849652.
Of roughly 7,900 targets only a part is listed; those with a hit were picked by preference. About 0.6% of all pairs of compound and target were hits.

The targets below were run with CC1=C(C=C(C=C1)NC(=O)C2=CC(=CC=C2)C(C)(C)C#N)NC3=CC4=C(C=C3)N=CN(C4=O)C (assay: log2 fold change, soluble protein after heating vs DMSO (PISA); higher = thermal stabilisation; K562 cells, 10 uM, 30 min; active = over 0.2 and 3.5 SD of the protein, either way, in both replicates (recomputed)).
Summary of the method: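 For each measurement, 10 μM compound was applied for 30 min to K562 cells at 2×10^6 cells/mL. Aliquots were heated for 3 min across 48°C-58°C, pooled, and extracted in PBS with 0.5% NP-40 at 4°C; the supernatant after 21,000xg for 90 min was soluble protein. This was quantified by TMTpro 16plex LC-MS/MS with channel sums equalised, and thermal stability was reported relative to control samples from duplicates, on a log2 fold-change scale.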

Chain of UniProt O43237 (O43237 whole entry, looked up): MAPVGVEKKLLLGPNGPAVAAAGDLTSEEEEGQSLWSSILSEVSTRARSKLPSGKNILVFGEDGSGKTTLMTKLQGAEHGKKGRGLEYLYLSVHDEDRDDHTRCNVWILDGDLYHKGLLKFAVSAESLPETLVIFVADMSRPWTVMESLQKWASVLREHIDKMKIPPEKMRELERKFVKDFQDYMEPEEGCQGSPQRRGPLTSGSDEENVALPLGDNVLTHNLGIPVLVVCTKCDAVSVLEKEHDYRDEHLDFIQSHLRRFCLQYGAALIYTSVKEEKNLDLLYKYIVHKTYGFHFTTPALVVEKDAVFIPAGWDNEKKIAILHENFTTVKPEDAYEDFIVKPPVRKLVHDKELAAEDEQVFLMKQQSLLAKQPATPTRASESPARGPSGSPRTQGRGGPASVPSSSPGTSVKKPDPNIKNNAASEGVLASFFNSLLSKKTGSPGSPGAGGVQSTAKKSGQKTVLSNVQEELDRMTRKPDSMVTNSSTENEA
Chain of UniProt O94905 (O94905 whole entry, looked up): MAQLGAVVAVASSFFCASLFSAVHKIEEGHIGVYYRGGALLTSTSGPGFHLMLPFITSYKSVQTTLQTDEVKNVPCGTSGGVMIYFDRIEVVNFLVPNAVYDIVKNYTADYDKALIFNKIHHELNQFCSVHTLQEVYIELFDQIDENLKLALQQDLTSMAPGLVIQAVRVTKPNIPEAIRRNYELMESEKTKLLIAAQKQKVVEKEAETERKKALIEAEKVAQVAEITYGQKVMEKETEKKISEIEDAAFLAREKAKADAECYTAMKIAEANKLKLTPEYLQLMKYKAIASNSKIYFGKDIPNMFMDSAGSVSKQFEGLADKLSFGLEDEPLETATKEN
Chain of UniProt P09622 (P09622 whole entry, looked up): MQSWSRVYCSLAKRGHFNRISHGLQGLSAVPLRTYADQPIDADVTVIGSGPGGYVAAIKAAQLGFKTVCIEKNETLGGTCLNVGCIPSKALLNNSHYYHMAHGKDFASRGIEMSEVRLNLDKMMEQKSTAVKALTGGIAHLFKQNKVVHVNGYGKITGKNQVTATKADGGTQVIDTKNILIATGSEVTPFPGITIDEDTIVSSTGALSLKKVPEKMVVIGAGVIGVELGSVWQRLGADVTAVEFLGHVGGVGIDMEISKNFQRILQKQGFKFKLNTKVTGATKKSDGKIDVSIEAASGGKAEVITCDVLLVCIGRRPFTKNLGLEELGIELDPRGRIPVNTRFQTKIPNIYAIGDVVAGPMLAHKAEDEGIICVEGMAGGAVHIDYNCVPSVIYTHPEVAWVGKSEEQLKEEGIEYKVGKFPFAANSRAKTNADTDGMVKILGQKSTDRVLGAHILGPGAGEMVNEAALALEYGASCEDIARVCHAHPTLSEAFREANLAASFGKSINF
Chain of UniProt Q96GE9 (Q96GE9 whole entry, looked up): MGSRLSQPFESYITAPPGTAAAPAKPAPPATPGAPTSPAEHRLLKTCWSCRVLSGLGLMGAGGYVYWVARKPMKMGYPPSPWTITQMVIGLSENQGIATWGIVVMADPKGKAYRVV
Chain of UniProt Q16254 (Q16254 whole entry, looked up): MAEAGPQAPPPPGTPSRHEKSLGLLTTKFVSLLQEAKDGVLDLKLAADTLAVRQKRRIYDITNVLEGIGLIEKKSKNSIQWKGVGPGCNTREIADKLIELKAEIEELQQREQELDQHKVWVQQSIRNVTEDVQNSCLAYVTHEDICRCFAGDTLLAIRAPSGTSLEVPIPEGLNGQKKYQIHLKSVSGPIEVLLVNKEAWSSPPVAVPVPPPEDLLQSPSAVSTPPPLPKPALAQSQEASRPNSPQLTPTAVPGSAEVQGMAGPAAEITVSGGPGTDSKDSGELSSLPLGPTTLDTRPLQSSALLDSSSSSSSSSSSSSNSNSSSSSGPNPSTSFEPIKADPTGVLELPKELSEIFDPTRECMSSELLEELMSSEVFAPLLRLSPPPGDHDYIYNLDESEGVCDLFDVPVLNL
Chain of UniProt P49366 (P49366 whole entry, looked up): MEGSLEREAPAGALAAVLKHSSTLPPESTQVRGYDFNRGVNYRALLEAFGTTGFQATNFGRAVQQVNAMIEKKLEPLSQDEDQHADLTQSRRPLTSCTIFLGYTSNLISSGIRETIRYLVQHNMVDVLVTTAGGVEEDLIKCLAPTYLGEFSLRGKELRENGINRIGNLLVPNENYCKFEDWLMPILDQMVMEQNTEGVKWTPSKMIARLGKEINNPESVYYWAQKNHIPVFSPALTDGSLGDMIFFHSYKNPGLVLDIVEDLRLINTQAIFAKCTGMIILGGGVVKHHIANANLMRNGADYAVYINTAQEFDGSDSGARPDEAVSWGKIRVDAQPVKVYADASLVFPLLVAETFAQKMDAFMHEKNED
Chain of UniProt P24534 (P24534 whole entry, looked up): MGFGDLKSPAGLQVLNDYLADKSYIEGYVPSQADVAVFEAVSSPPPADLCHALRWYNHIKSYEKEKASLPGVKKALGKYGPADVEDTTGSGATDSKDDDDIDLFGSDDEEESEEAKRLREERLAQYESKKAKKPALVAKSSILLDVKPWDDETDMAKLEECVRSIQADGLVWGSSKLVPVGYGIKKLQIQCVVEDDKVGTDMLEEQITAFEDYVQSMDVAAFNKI
Chain of UniProt P09668 (P09668 whole entry, looked up): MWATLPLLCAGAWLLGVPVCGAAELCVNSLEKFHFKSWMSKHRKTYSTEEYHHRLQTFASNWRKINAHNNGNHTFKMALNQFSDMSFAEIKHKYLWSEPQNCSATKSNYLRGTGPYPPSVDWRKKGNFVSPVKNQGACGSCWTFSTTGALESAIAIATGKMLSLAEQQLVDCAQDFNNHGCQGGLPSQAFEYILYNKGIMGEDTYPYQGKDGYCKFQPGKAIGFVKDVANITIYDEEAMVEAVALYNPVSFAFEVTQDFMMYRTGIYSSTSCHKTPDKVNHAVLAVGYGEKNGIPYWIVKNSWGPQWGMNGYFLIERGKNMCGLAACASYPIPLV
Chain of UniProt O75071 (O75071 whole entry, looked up): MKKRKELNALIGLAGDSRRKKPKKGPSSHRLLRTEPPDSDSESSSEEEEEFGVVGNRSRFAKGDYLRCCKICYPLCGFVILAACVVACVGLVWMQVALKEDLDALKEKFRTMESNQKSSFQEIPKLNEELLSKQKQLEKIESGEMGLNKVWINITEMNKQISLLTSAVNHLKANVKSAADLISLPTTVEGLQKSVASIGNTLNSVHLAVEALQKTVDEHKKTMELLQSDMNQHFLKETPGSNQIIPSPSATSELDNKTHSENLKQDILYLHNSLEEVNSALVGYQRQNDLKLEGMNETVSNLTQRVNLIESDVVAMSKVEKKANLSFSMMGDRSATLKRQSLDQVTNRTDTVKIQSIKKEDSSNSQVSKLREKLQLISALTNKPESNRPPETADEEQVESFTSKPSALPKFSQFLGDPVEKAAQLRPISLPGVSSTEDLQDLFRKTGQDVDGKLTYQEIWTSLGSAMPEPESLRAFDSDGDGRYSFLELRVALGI
Chain of UniProt Q14118 (Q14118 whole entry, looked up): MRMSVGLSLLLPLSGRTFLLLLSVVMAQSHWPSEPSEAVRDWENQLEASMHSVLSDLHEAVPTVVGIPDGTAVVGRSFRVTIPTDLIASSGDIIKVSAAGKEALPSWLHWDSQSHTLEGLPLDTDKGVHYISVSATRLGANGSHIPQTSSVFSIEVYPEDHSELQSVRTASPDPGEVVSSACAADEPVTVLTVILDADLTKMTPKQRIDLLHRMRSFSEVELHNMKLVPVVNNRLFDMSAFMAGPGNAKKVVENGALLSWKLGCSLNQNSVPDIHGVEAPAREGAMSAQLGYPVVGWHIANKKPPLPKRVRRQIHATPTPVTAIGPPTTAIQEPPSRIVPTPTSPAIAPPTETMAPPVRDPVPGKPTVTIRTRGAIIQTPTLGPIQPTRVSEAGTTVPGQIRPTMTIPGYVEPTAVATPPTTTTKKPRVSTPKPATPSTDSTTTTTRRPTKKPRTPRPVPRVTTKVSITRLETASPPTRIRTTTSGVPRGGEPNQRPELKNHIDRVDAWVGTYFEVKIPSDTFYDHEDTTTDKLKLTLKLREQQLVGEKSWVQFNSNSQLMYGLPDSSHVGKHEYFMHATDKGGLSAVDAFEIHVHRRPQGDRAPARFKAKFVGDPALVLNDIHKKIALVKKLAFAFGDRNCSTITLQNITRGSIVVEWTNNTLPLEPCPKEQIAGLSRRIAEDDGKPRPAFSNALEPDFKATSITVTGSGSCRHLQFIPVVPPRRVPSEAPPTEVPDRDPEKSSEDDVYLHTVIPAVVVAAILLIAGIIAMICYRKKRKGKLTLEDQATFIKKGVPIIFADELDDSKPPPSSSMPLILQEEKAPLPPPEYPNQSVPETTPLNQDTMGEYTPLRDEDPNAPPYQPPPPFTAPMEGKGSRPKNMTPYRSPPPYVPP
Chain of UniProt Q8N128 (Q8N128 whole entry, looked up): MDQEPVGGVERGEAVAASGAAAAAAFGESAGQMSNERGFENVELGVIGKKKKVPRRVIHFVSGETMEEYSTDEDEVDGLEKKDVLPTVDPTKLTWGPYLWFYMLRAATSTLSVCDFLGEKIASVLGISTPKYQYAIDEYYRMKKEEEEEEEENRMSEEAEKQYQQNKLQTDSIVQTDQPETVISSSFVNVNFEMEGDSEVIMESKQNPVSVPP
Chain of UniProt Q13011 (Q13011 whole entry, looked up): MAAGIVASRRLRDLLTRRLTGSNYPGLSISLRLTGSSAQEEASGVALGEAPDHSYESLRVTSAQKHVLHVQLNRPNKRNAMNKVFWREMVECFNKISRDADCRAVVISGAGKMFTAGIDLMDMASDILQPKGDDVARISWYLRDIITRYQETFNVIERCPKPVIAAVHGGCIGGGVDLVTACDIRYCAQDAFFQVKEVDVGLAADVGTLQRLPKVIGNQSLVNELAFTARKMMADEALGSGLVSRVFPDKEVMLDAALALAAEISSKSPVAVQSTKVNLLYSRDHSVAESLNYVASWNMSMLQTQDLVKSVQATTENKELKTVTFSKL
Chain of UniProt Q9H773 (Q9H773 whole entry, looked up): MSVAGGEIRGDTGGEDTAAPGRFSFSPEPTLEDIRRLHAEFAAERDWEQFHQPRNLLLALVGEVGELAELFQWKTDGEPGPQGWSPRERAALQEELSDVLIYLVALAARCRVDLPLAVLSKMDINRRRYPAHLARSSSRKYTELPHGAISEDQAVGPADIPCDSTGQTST

| Target | log2 fold change |
| --- | --- |
| FAM3A (UniProt P98173) | -0.022 (inactive) |
| CTSZ (UniProt Q9UBR2) | -0.009 (inactive) |
| DMXL1 (UniProt Q9Y485) | -0.075 (inactive) |
| EXTL2 (UniProt Q9UBQ6) | 0.072 (inactive) |
| CUEDC2 (UniProt Q9H467) | -0.03 (inactive) |
| CYFIP1 (UniProt Q7L576) | 0.012 (inactive) |
| ECH1 (UniProt Q13011) | 0.005 (inactive) |
| FAM114A2 (UniProt Q9NRY5) | 0.007 (inactive) |
| EFCAB14 (UniProt O75071) | -0.034 (inactive) |
| DDX46 (UniProt Q7L014) | 0.123 (inactive) |
| FAM177A1 isoform 2 (UniProt Q8N128) | -0.071 (inactive) |
| DPH5 isoform 5 (UniProt Q9H2P9) | 0.009 (inactive) |
| DNAJB12 (UniProt Q9NXW2) | -0.071 (inactive) |
| EXOC4 (UniProt Q96A65) | -0.021 (inactive) |
| DTNBP1 (UniProt Q96EV8) | -0.078 (inactive) |
| DYNC1LI2 (UniProt O43237) | 0.013 (inactive) |
| EBNA1BP2 (UniProt Q99848) | -0.014 (inactive) |
| EEF1B2 (UniProt P24534) | 0.024 (inactive) |
| DCUN1D1 (UniProt Q96GG9) | -0.027 (inactive) |
| DLD (UniProt P09622) | -0.045 (inactive) |

| Target | log2 fold change |
| --- | --- |
| DNAJC7 (UniProt Q99615) | -0.006 (inactive) |
| DCAF6 isoform 3 (UniProt Q58WW2) | 0.016 (inactive) |
| FAM50A (UniProt Q14320) | 0.041 (inactive) |
| CTSH (UniProt P09668) | -0.007 (inactive) |
| E2F4 (UniProt Q16254) | 0.031 (inactive) |
| DCP2 (UniProt Q8IU60) | -0.134 (inactive) |
| DTYMK (UniProt P23919) | -0.001 (inactive) |
| EOGT (UniProt Q5NDL2) | -0.043 (inactive) |
| DCTPP1 (UniProt Q9H773) | 0.003 (inactive) |
| DHPS (UniProt P49366) | -0.074 (inactive) |
| DHRS1 (UniProt Q96LJ7) | 0.357 (inactive) |
| EXOC2 (UniProt Q96KP1) | -0.03 (inactive) |
| DMAC1 (UniProt Q96GE9) | -0.173 (inactive) |
| FAAP100 (UniProt Q0VG06) | -0.004 (inactive) |
| DNAH5 (UniProt Q8TE73) | -0.047 (inactive) |
| ERCC6 (UniProt Q03468) | -0.127 (inactive) |
| ERLIN2 (UniProt O94905) | -0.045 (inactive) |
| DAG1 (UniProt Q14118) | -0.053 (inactive) |
| EHBP1L1 (UniProt Q8N3D4) | 0 (inactive) |
